The panel holds about 79,000 compounds, 15% with a hit somewhere; the sample as a whole holds those more often. Calls of active or inactive are those of the source. No stated cut-off is given here; in the data, active means growth inhibition above about 70%; inactive means the rest.
Assays:
[1] = NCI Yeast Anticancer Drug Screen. Data for the rad52 strain (AID 147);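 further: 0% = growth of vehicle-treated control cultures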; conditions: S. cerevisiae rad52 mutant growth inhibition, stronger effect = higher value
Summary of the method: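 Yeast strain carrying a DNA damage repair alteration was exposed to test compounds. Growth inhibition was measured relative to vehicle-treated controls.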

[2] = NCI Yeast Anticancer Drug Screen. Data for the wt1 strain (AID 149);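 further: 0% = growth of vehicle-treated wt1 cultures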; conditions: S. cerevisiae wt1 strain (SPY 50644) growth inhibition, stronger effect = higher value
Summary of the method: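 The wt1 strain was treated with compounds, and growth was compared with vehicle-treated cultures to give inhibition.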

[3] = NCI Yeast Anticancer Drug Screen. Data for the rad50EPP+ strain (AID 151);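 further: 0% = growth of vehicle-treated control cultures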; conditions: S. cerevisiae rad50 mutant strain, stronger effect = higher value
Summary of the method: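 Yeast strain carrying rad50 alteration (rad50EPP+) exposed to compounds; growth inhibition measured relative to vehicle-treated controls.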

[4] = NCI Yeast Anticancer Drug Screen. Data for the mgt1 strain (AID 153); conditions: S. cerevisiae mgt1 mutant growth inhibition, stronger effect = higher value
Summary of the method: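 Yeast mgt1 strain (DNA repair/cell-cycle alteration panel) exposed to compounds; growth inhibition measured relative to vehicle-treated controls.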

[5] = NCI Yeast Anticancer Drug Screen. Data for the rad50 strain (AID 155);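 further: 0% = growth of vehicle-only cultures of the same strain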; conditions: S. cerevisiae rad50 strain growth inhibition, stronger effect = higher value
Summary of the method: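 Cells are treated with compound, grown, and their growth is then scored against vehicle-only cultures of the same repair-deficient yeast strain.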

[6] = NCI Yeast Anticancer Drug Screen. Data for the mec2-1 strain (AID 157); conditions: S. cerevisiae mec2-1 strain, stronger effect = higher value
Summary of the method: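 mec2-1 yeast strain, carrying an alteration in DNA damage repair or cell cycle control, was exposed to compounds; growth inhibition was measured relative to vehicle-treated controls.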

[7] = NCI Yeast Anticancer Drug Screen. Data for the rad14 strain (AID 159);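 further: 0% = growth of vehicle-treated control cultures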; conditions: S. cerevisiae rad14 strain growth inhibition, stronger effect = higher value
Summary of the method: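 Readout: yeast growth inhibition, referenced to vehicle-only cultures. Strain bears a defined alteration in DNA damage repair.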

[8] = NCI Yeast Anticancer Drug Screen. Data for the sgs1 mgt1 strain (AID 161);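 further: 0% = growth of cultures given vehicle only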; conditions: S. cerevisiae sgs1 mgt1 strain, stronger effect = higher value
Summary of the method: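 Growth of a repair-deficient yeast mutant was monitored after compound treatment and expressed as inhibition relative to vehicle-treated cultures.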

[9] = NCI Yeast Anticancer Drug Screen. Data for the CLN2oe strain (AID 163);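 further: 0% = growth of vehicle-only control cultures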; conditions: S. cerevisiae CLN2oe strain, stronger effect = higher value
Summary of the method: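 Yeast cells carrying a defined cell-cycle control alteration were exposed to test compounds. Growth inhibition was scored against vehicle-treated control cultures.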

[10] = NCI Yeast Anticancer Drug Screen. Data for the cln2 rad14 strain (AID 165);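 further: 0% = growth equal to vehicle treated cultures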; conditions: S. cerevisiae cln2 rad14 strain, stronger effect = higher value
Summary of the method: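 Yeast carrying cln2 and rad14 alterations (cell cycle control and DNA damage repair) were exposed to compounds. Growth inhibition was measured against vehicle-treated controls.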

[11] = NCI Yeast Anticancer Drug Screen. Data for the bub3 strain (AID 167); conditions: S. cerevisiae bub3 mutant strain, stronger effect = higher value
Summary of the method: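 Part of a panel of yeast mutants defective in DNA damage repair or cell cycle regulation. Each strain is grown with compound, and inhibition is calculated relative to solvent-treated cultures.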

[12] = NCI Yeast Anticancer Drug Screen. Data for the wt2 strain (AID 169);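 further: 0% = growth of vehicle-treated yeast cultures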; conditions: S. cerevisiae wt2 strain growth inhibition, stronger effect = higher value
Summary of the method: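 Yeast cells were exposed to test compounds, and growth inhibition was measured relative to vehicle-treated controls.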

[13] = NCI Yeast Anticancer Drug Screen. Data for the mlh1 strain (AID 171);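 further: 0% = growth of vehicle-treated control cultures of the same strain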; conditions: S. cerevisiae mlh1 strain growth inhibition, stronger effect = higher value
Summary of the method: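 Yeast carrying a defined genetic alteration in DNA damage repair or cell cycle control were exposed to test compounds. Growth inhibition was measured relative to vehicle-treated controls.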

[14] = NCI Yeast Anticancer Drug Screen. Data for the sgs1 strain (AID 173);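 further: 0% = growth of vehicle-only control cultures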; conditions: S. cerevisiae sgs1 mutant, stronger effect = higher value
Summary of the method: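 Yeast mutant strains carrying defined defects in DNA damage repair or cell cycle control were exposed to test compounds. Growth inhibition was scored against vehicle-treated controls.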

[15] = NCI Yeast Anticancer Drug Screen. Data for the mlh1 rad18 strain (AID 175); conditions: S. cerevisiae mlh1 rad18 strain growth inhibition, stronger effect = higher value
Summary of the method: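 Growth inhibition of the yeast strain was measured after compound exposure and expressed relative to vehicle-treated controls. The strain carries defined defects in DNA damage repair.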

[16] = NCI Yeast Anticancer Drug Screen. Data for the rad18 strain (AID 177); conditions: S. cerevisiae rad18 mutant growth inhibition, stronger effect = higher value
Summary of the method: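 Yeast carrying a defined DNA damage repair alteration were exposed to compounds. Growth inhibition was expressed relative to vehicle-treated controls.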

[17] = at 5.0 µM (retest, dose inferred, filed as 0.5)
[18] = at 50.0 µM (retest, dose inferred, filed as 5.0)

Measured: growth inhibition

COc1ccc2c3c1OC(C)C31CC(=O)CCC1CC2 (stereo unspecified)
inactive: [1]; at 1.2 µM -4% | [1]; at 3.7 µM -1% | [1]; at 11.0 µM 4% | [1]; at 33.0 µM 2% | [1]; at 100.0 µM 15% | [2]; at 1.2 µM -3% | [2]; at 3.7 µM -4% | [2]; at 11.0 µM -5% | [2]; at 33.0 µM -5% | [2]; at 100.0 µM -3% | [3]; at 1.2 µM -5% | [3]; at 3.7 µM 1% | [3]; at 11.0 µM 6% | [3]; at 33.0 µM -1% | [3]; at 100.0 µM 4% | [4]; at 1.2 µM -8% | [4]; at 3.7 µM -5% | [4]; at 11.0 µM -4% | [4]; at 33.0 µM -2% | [4]; at 100.0 µM -1% | [5]; at 1.2 µM -2% | [5]; at 3.7 µM 1% | [5]; [17] 13% | [5]; at 11.0 µM 3% | [5]; at 33.0 µM 4% | [5]; [18] 23% | [5]; at 50.0 µM 7.25% | [5]; at 100.0 µM 13% | [6]; at 1.2 µM -4% | [6]; at 3.7 µM -2% | [6]; [17] -15% | [6]; at 11.0 µM -3% | [6]; at 33.0 µM -3% | [6]; [18] 2% | [6]; at 50.0 µM 14.7% | [6]; at 100.0 µM -2% | [7]; at 1.2 µM -2% | [7]; at 3.7 µM 1% | [7]; at 11.0 µM 2% | [7]; at 33.0 µM 1% | [7]; at 100.0 µM 7% | [8]; [17] 14% | [8]; [18] 25% | [8]; at 50.0 µM 8.45% | [9]; at 1.2 µM -2% | [9]; at 3.7 µM -8% | [9]; at 11.0 µM 1% | [9]; at 33.0 µM -1% | [9]; at 100.0 µM 8% | [10]; [17] 14% | [10]; [18] 9% | [10]; at 50.0 µM 5.05% | [11]; at 1.2 µM -5% | [11]; at 3.7 µM -3% | [11]; [17] 8% | [11]; at 11.0 µM -5% | [11]; at 33.0 µM 0% | [11]; [18] 34% | [11]; at 50.0 µM 10.9% | [11]; at 100.0 µM 8% | [12]; at 1.2 µM -8% | [12]; at 3.7 µM -9% | [12]; at 11.0 µM -7% | [12]; at 33.0 µM -7% | [12]; at 100.0 µM -11% | [13]; at 1.2 µM -6% | [13]; at 3.7 µM -2% | [13]; at 11.0 µM -3% | [13]; at 33.0 µM -4% | [13]; at 100.0 µM 1% | [14]; at 1.2 µM -1% | [14]; at 3.7 µM -6% | [14]; at 11.0 µM -8% | [14]; at 33.0 µM 9% | [14]; at 100.0 µM 9% | [15]; [17] 12% | [15]; [18] 51% | [15]; at 50.0 µM -0.75% | [16]; at 1.2 µM -7% | [16]; at 3.7 µM -1% | [16]; at 11.0 µM 3% | [16]; at 33.0 µM 0% | [16]; at 100.0 µM 25%

Cc1c(Cl)c(C)c(Cl)c(O)c1Cl
active: [1]; at 33.0 µM 79% | [1]; at 100.0 µM 98% | [2]; at 33.0 µM 80% | [2]; at 100.0 µM 98% | [3]; at 33.0 µM 75% | [3]; at 100.0 µM 93% | [4]; at 33.0 µM 98% | [4]; at 100.0 µM 98% | [5]; at 33.0 µM 92% | [5]; [18] 95% | [5]; at 50.0 µM 92.9% | [5]; at 100.0 µM 98% | [6]; at 33.0 µM 79% | [6]; [18] 96% | [6]; at 50.0 µM 93.2% | [6]; at 100.0 µM 99% | [7]; at 33.0 µM 95% | [7]; at 100.0 µM 99% | [8]; [18] 99% | [8]; at 50.0 µM 90.8% | [9]; at 33.0 µM 88% | [9]; at 100.0 µM 99% | [10]; [18] 100% | [10]; at 50.0 µM 93% | [11]; at 33.0 µM 76% | [11]; [18] 100% | [11]; at 50.0 µM 93% | [11]; at 100.0 µM 100% | [12]; at 33.0 µM 92% | [12]; at 100.0 µM 99% | [13]; at 33.0 µM 91% | [13]; at 100.0 µM 99% | [14]; at 33.0 µM 95% | [14]; at 100.0 µM 99% | [15]; [18] 97% | [15]; at 50.0 µM 72.2% | [16]; at 100.0 µM 97%
inactive: [1]; at 1.2 µM 17% | [1]; at 3.7 µM 7% | [1]; at 11.0 µM 28% | [2]; at 1.2 µM 11% | [2]; at 3.7 µM 9% | [2]; at 11.0 µM 13% | [3]; at 1.2 µM -21% | [3]; at 3.7 µM -9% | [3]; at 11.0 µM -6% | [4]; at 1.2 µM 18% | [4]; at 3.7 µM 7% | [4]; at 11.0 µM 56% | [5]; at 1.2 µM -14% | [5]; at 3.7 µM -21% | [5]; [17] 45% | [5]; at 11.0 µM -8% | [6]; at 1.2 µM -19% | [6]; at 3.7 µM 7% | [6]; [17] 51% | [6]; at 11.0 µM -7% | [7]; at 1.2 µM 5% | [7]; at 3.7 µM 6% | [7]; at 11.0 µM 11% | [8]; [17] 2% | [9]; at 1.2 µM 8% | [9]; at 3.7 µM -11% | [9]; at 11.0 µM 29% | [10]; [17] 32% | [11]; at 1.2 µM -17% | [11]; at 3.7 µM -2% | [11]; [17] 27% | [11]; at 11.0 µM 12% | [12]; at 1.2 µM -25% | [12]; at 3.7 µM -20% | [12]; at 11.0 µM 14% | [13]; at 1.2 µM 8% | [13]; at 3.7 µM -4% | [13]; at 11.0 µM 29% | [14]; at 1.2 µM 15% | [14]; at 3.7 µM 9% | [14]; at 11.0 µM 34% | [15]; [17] 33% | [16]; at 1.2 µM -26% | [16]; at 3.7 µM -4% | [16]; at 11.0 µM -25% | [16]; at 33.0 µM 65%

From PubChem BioAssay (NCI)
